Compound activity deposited in PubChem by National Center for Advancing Translational Sciences (NCATS).
LMNA splice mod: qHTS Assay for Modulators of Lamin A Splicing. 0.01% of 200,000 active. HeLa LMNA splicing GFP/RFP minigene ratio, 48 h. Potency, µM (series often up to 46.1 µM), without a hit: at the highest dose ratio change, negative = inhibition, hits mostly inhibitors; active = well fitted inhibition curve with a large enough effect in the signal ratio, with a control signal flat, not every such curve was filed as active; inconclusive = small, poorly fitted or top-dose-only effect, or effect the other way, or a change in a side signal; the % refers to the signal ratio; note: potency is the fitted concentration of half-maximal effect
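S3 HeLa stable clones carrying a lamin A-EGFP splicing minigene plus DsRed2 were seeded at 600 cells/well in Opti-MEM with 2% FBS, pin-dosed and incubated 48 h at 37°C. Acumen cytometry (488 nm) gave the GFP/RFP total-intensity ratio.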
ALDH1A1 inh: qHTS Assay for Inhibitors of Aldehyde Dehydrogenase 1 (ALDH1A1) | Purified ALDH1A1, NADH fluorescence, propionaldehyde substrate | Potency, µM (series often up to 75.3 µM), for the others: at the top dose activity, negative = inhibition, most hits filed as inhibitors | 7.3% of 220,000 active | AID 1030, 2008;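 note: potency is the fitted concentration of half-maximal effect; plate controls were no enzyme wells and a reference inhibitor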
Target sequence (P00352 whole entry, looked up): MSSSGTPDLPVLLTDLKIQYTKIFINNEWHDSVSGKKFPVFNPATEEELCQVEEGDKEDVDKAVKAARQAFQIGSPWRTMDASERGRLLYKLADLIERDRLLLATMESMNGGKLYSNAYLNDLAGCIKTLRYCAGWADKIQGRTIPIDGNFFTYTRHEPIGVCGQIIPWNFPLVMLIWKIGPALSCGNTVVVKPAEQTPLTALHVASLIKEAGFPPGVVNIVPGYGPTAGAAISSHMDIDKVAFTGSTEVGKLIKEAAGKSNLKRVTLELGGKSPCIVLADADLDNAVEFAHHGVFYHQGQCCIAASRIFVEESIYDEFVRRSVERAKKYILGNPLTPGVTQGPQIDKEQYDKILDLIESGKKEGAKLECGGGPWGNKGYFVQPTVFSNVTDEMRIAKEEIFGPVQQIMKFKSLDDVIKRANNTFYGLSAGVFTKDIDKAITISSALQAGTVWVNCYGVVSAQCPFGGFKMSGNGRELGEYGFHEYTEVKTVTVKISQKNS
HPGD inh: qHTS Assay for Inhibitors of HPGD (15-Hydroxyprostaglandin Dehydrogenase) | 15-hydroxyprostaglandin dehydrogenase [NAD(+)] (Homo sapiens), P15428 | purified HPGD, NADH fluorescence kinetic, PGE2 substrate | Potency, µM, for inactives: top-dose activity change, negative = inhibition, actives largely listed as inhibitors | 4.3% of 150,000 active; note: potency is the fitted concentration of half-maximal effect
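NADH formation kinetics: reaction with 30 uM PGE2 and 1 mM NAD+ (final), 20 nM enzyme, Tris-HCl pH 8 with Tween 20, after 15 min compound preincubation at room temperature. Fluorescence change, last versus first of five reads.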
ALOX12 inhib: qHTS Assay for Inhibitors of 12-hLO (12-human lipoxygenase); purified 12-hLO, xylenol orange hydroperoxide absorbance; Potency, µM (doses to about 57.1 µM), for inactives: top-dose activity change, negative = inhibition, hits mostly inhibitors; 0.12% of 150,000 active; active = well fitted inhibition curve with a large enough effect; inconclusive = small, poorly fitted or top-dose-only effect; note: potency is the fitted concentration of half-maximal effect; nearly all actives have a fitted effect of over 55% in size
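Purified human 12hLO (150 nM final) was preincubated with compounds for 15 min at room temperature in 25 mM Hepes pH 7.0, 0.01% Triton X-100, then reacted with 40 uM arachidonic acid for 30 min. Hydroperoxide was detected with ferrous iron/xylenol orange.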
PNC assembly inh: High Content Assay for Compounds that inhibit the Assembly of the Perinucleolar Compartment. PC3M PTB-GFP, PNC prevalence imaging, 16 h; stronger effect = lower value. activity change (PNC), negative = inhibition, % at 10 µM. 3.1% of 140,000 active. AID 2417, 2010;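 active = readout at or below -70, meaning at least 70% loss of cells showing the perinucleolar compartment, a nuclear body marking cancer cells; inconclusive = readout between -30 and a set limit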;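 note: plate controls were DMSO wells for no effect and camptothecin positive control wells for full effect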
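Read-out is percentage of cells bearing a perinucleolar compartment, from automated 20x imaging of fixed, Hoechst-stained PC3M PTB-GFP cells. Cells were seeded 4 h, then exposed 16 h to compound (23 nl of library stock) in duplicate plates.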
An asterisk follows results filed as active; [ ] = dose if it differs, or a comment. This is a sample that favours compounds with a hit; in the whole collection about 10% have one here. Unless noted, calls come from the whole dose curve; as a rule, active = well fitted inhibition curve with a large enough effect (not every such curve was filed as active); inconclusive = small, poorly fitted or top-dose-only effect, or another doubt; inactive = no such curve, though single readings can be large or run the other way. Unless noted, % is set by controls: 0 for no effect and ±100 for the full control effect.

`COc1cc(=O)n2c(-c3ccccc3)csc2n1` gave LMNA splice mod -2%, ALDH1A1 inh 1%, HPGD inh -13%, ALOX12 inhib -2% and PNC assembly inh -3.
Screening CCOC(=O)C(C)(C)N(Cc1cccc(C)c1)S(=O)(=O)c1cccc([N+](=O)[O-])c1 returned LMNA splice mod inconclusive, ALDH1A1 inh 18µM*, HPGD inh -9%, ALOX12 inhib -1% and PNC assembly inh 34.
Screening Cc1nc2ccc(Cl)cc2nc(C)/c1=N\O returned LMNA splice mod 2%, ALDH1A1 inh inconclusive, HPGD inh -4%, ALOX12 inhib -8% and PNC assembly inh 10.
Screening O=Cc1c(N2CCOCC2)nc2ccccn2c1=O returned ALDH1A1 inh -2%.
CC(c1ccon1)N(C)Cc1cn(Cc2ccccc2)nc1-c1ccc2c(c1)OCO2 (configuration not stated) was read as ALDH1A1 inh 2%.
`COc1ccccc1-c1cc(C(=O)NCc2cccs2)no1` gave LMNA splice mod 0%, ALDH1A1 inh inconclusive, HPGD inh 14µM*, ALOX12 inhib -1% and PNC assembly inh inconclusive.
`O=C(c1sc2cccc(F)c2c1Cl)N1CCN(c2ncccn2)CC1` gave LMNA splice mod inconclusive, ALDH1A1 inh 28µM*, HPGD inh -12%, ALOX12 inhib 2% and PNC assembly inh 29.
For Cc1nn2c(CN(C(=O)COc3ccccc3)c3ccccc3)nnc2c2ccccc12 the results were LMNA splice mod -5%, ALDH1A1 inh 11µM*, HPGD inh -22%, ALOX12 inhib -5% and PNC assembly inh 8.
Screening COc1cc(/C=C2\C(=O)N(CCC#N)N=C2C)c(Br)cc1OC(C)C returned LMNA splice mod 0%, ALDH1A1 inh -8%, HPGD inh 8.9µM*, ALOX12 inhib -4% and PNC assembly inh 0.
`CCOc1ccc(CCNC(=O)CSc2nnnn2C)cc1OCC` gave LMNA splice mod 4%[46 µM] and ALDH1A1 inh 0%.
Screening c1ccc(COCCCc2cnc[nH]2)cc1 returned ALDH1A1 inh -14%, HPGD inh -2% and ALOX12 inhib -2%[0.00818 µM].
For COc1ccc(-c2nc3cnc(Nc4cccc(OC)c4)nc3n(C)c2=O)cc1 the results were LMNA splice mod inconclusive and ALDH1A1 inh 0%.
C1CCN=C(NC23CC4CC(CC(C4)C2)C3)CC1 was read as LMNA splice mod -7%, ALDH1A1 inh 7%, HPGD inh -6%, ALOX12 inhib 2% and PNC assembly inh 6.
`CC(=O)CCc1ccc(OC(=O)c2cccnc2)cc1` gave LMNA splice mod -2%, ALDH1A1 inh 4%, HPGD inh -8%, ALOX12 inhib -2% and PNC assembly inh -100*.
For CCn1c2ccccc2c2nnc(SCC(=O)NCCOC)nc21 the results were LMNA splice mod 14%, ALDH1A1 inh -3%, HPGD inh 16µM*, ALOX12 inhib -2% and PNC assembly inh 15.
For CC(=O)NCCc1cc2ccc(C)cc2[nH]c1=O the results were LMNA splice mod 6%, ALDH1A1 inh 2%, HPGD inh -20%, ALOX12 inhib -10% and PNC assembly inh 39.
For Cc1ccc2nc(-c3ccc(O)cc3)c(Nc3ccc4c(c3)OCCO4)n2c1 the results were LMNA splice mod -14%, ALDH1A1 inh inconclusive, HPGD inh inconclusive, ALOX12 inhib -4% and PNC assembly inh -5.
For CCOc1ccc(NC(=O)CSc2nc3ccccc3c(=O)n2CCC(=O)NC2CCCCC2)cc1 the results were LMNA splice mod -13%[46 µM].
`CN1CCN(c2ccc(C(=O)NC3CCCCC3)cc2[N+](=O)[O-])CC1` gave LMNA splice mod 9%[46 µM] and ALDH1A1 inh -12%.
Screening COc1cc(/C=N/n2cnnc2)ccc1OS(=O)(=O)c1ccccc1[N+](=O)[O-] returned LMNA splice mod 9%, ALDH1A1 inh -12%, HPGD inh -20%, ALOX12 inhib 2% and PNC assembly inh inconclusive.
O=C(CSc1nc(-c2ccco2)cc(C(F)(F)F)n1)NC1CCCC1 was read as LMNA splice mod -4%, ALDH1A1 inh inconclusive, HPGD inh 14µM*, ALOX12 inhib 2% and PNC assembly inh inconclusive.
Screening COc1ccc(NS(=O)(=O)c2ccc(NS(=O)(=O)c3ccc(C)cc3)cc2)nn1 returned LMNA splice mod inconclusive, ALDH1A1 inh 13µM*, HPGD inh -12%, ALOX12 inhib -9% and PNC assembly inh 19.
Screening Cc1ccc(C(=O)c2cc([N+](=O)[O-])ccc2N2CCN(C)CC2)cc1 returned LMNA splice mod -3%, ALDH1A1 inh inconclusive, HPGD inh -3%, ALOX12 inhib -1% and PNC assembly inh -6.
Screening CC(C)C(C)NC(=O)COc1ccc(S(=O)(=O)N2CCOCC2)cc1Cl (configuration not stated) returned LMNA splice mod inconclusive and ALDH1A1 inh -11%.
CCOC(=O)CC(=O)CSc1nc2nc(C)cc(C)n2n1 was read as LMNA splice mod -8%, ALDH1A1 inh 13µM*, HPGD inh 16µM*, ALOX12 inhib -9% and PNC assembly inh inconclusive.
For CCOC(=O)N1CCC2(CC1)C(C#N)=C(N)Oc1n[nH]c(CSc3ccc(C)cc3)c12 the results were LMNA splice mod -16%, ALDH1A1 inh -13%, HPGD inh -8%, ALOX12 inhib -24% and PNC assembly inh 42.
For O=C(NCc1ccc2c(c1)OCO2)C12CN(Cc3ccccc3)CC1C(c1cccc([N+](=O)[O-])c1)=NO2 (configuration not stated) the results were LMNA splice mod -12%, ALDH1A1 inh inconclusive, HPGD inh -2%, ALOX12 inhib -1% and PNC assembly inh -87*.
